Experiment [1] can be described thus: qHTS assay to identify small molecule antagonists of the thyroid receptor (TR) signaling pathway - cell viability counter screen (AID 743064). Also: nearly all actives have a fitted effect of over 50% in size. Summed up:
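GH3.TRE-Luc rat pituitary cells carrying a TRE-luciferase reporter were treated with compound plus 1 nM T3 (final) for 23.5 h at 37 °C. Viability was then read in the same wells by CellTiter-Fluor fluorescence after a further 30 min.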
(In qHTS, concentration-response curves come from the screen itself.)

Experiment [2] in a line: qHTS assay to identify small molecule antagonists of the thyroid receptor (TR) signaling pathway (AID 743065). Also: series mostly up to about 70 µM; nearly all actives have a fitted effect of over 55% in size. Summed up:
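GH3.TRE-Luc rat pituitary cells (two TREs driving luciferase) were dosed with compound, then stimulated with 1 nM T3 (final) for 23.5 h at 37 C. ONE-Glo luminescence was the read-out, with CellTiter-Fluor fluorescence as the cytotoxicity counter-screen.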

Experiment [3] concerns thyroid hormone receptor (rat, GH3 cells). Kind of experiment: qHTS assay to identify small molecule agonists of the thyroid receptor (TR) signaling pathway (AID 743066; calls by dose curve).
Experiment [4] concerns the target Estrogen receptor (Homo sapiens) (UniProt P03372). Kind of experiment: qHTS assay to identify small molecule antagonists of the estrogen receptor alpha (ER-alpha) signaling pathway (AID 743069; active = well fitted curve in the direction sought with a large enough effect in the signal ratio in the repeat runs, not every such curve was filed as active; the % refers to the signal ratio). Summed up: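 Reporter cells (ER-alpha-bla, HEK293 background) are conditioned overnight in stripped-serum medium (2% charcoal-stripped FBS). Compound and 17beta-estradiol exposure runs 18 hr at 37C, 5% CO2.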

The nature of experiment [5]: qHTS assay to identify small molecule antagonists of the estrogen receptor alpha (ER-alpha) signaling pathway - cell viability counter screen (AID 743074; calls by dose curve;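 also: HEK293 cells carrying ER-alpha-UAS-bla reporter stimulated with 17beta-estradiol; nearly all actives have a fitted effect of over 45% in size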).
The target of experiment [6] is Estrogen receptor (Homo sapiens) (UniProt P03372). Kind of experiment: qHTS assay to identify small molecule agonists of the estrogen receptor alpha (ER-alpha) signaling pathway (AID 743075; calls by dose curve;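 also: HEK293 GripTite cells with ER-alpha and UAS-driven beta-lactamase reporter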).
Chain of Estrogen receptor (Homo sapiens) (P03372 whole entry, looked up): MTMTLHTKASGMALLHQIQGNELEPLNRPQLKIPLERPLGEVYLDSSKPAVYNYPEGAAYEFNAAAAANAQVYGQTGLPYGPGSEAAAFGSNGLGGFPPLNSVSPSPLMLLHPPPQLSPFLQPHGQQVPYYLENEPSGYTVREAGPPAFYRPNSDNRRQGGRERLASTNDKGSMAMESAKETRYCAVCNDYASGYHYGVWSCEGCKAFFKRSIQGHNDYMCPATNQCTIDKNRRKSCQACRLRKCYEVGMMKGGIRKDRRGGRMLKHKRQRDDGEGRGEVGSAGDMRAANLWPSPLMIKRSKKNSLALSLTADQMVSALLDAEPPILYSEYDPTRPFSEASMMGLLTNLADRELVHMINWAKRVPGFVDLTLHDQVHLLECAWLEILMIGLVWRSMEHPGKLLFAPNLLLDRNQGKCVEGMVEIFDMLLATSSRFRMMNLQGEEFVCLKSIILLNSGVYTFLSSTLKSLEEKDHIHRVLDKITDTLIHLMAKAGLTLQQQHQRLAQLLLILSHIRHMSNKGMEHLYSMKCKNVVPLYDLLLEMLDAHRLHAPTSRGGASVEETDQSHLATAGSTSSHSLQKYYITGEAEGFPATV
The target is the same in experiment [7]. Description: qHTS assay to identify small molecule agonists of the estrogen receptor alpha (ER-alpha) signaling pathway using the BG1 cell line (AID 743079). Also: nearly all actives have a fitted effect of over 20% in size. Also: potency is read from the fitted curve at half-maximal effect.
Experiment [8] can be described thus: qHTS assay to identify small molecule antagonists of the estrogen receptor alpha (ER-alpha) signaling pathway using the BG1 cell line (AID 743080; calls by dose curve;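 also: BG1 cells stimulated with 17beta-estradiol alongside compound; nearly all actives have a fitted effect of over 25% in size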; also: potency is read from the fitted curve at half-maximal effect). Summed up:
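Quantitative HTS on the Tox21 10K library: BG1 cells with endogenous ER-alpha and ERE-luciferase reporter, 17beta-estradiol stimulation, 21.5 h compound exposure, luminescence endpoint with parallel fluorescence cytotoxicity counter-read.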

Experiment [9] is described as follows: qHTS assay to identify small molecule antagonists of the estrogen receptor alpha (ER-alpha) signaling pathway using the BG1 cell line - cell viability counter screen (AID 743081).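 Also: compound given together with 17beta-estradiol as the ER stimulus; series mostly up to about 70 µM; nearly all actives have a fitted effect of over 45% in size.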
The target in the next experiment is Aromatase (Homo sapiens) (UniProt P11511). Description: qHTS assay to identify aromatase inhibitors (AID 743083). Also: nearly all actives have a fitted effect of over 55% in size. Also: potency is read from the fitted curve at half-maximal effect.
Chain of Aromatase (Homo sapiens) (P11511 whole entry, looked up): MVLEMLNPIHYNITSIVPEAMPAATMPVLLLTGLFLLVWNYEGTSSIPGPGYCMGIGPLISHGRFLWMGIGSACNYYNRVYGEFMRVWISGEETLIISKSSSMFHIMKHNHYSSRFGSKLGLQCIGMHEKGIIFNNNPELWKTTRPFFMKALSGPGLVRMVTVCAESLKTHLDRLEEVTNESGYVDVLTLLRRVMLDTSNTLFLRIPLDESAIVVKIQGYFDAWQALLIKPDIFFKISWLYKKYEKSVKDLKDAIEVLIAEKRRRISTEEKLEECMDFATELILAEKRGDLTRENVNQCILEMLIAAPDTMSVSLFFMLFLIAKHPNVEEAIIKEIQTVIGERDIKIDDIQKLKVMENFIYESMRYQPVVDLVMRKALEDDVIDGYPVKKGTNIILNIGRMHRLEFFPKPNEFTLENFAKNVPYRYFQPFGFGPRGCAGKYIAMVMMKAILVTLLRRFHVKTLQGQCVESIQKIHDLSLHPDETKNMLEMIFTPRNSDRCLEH
The nature of experiment [10]: qHTS assay to identify aromatase inhibitors - cell viability counter screen (AID 743084).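 Also: cells stimulated with testosterone during compound exposure; nearly all actives have a fitted effect of over 55% in size.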
Experiment [11] deals with Aryl hydrocarbon receptor (Homo sapiens) (UniProt P35869). Kind of experiment: qHTS assay to identify small molecule that activate the aryl hydrocarbon receptor (AhR) signaling pathway (AID 743085).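 Also: HG2L7.5c1 human HepG2 liver cells with stably integrated DRE-driven firefly reporter; series mostly up to about 70 µM; nearly all actives have a fitted effect of over 15% in size.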 Summed up: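 HepG2 cells (HG2L7.5c1) stably carrying a firefly luciferase reporter driven by 20 dioxin responsive elements were exposed to compound for 24 h at 37C after a 5 h settling period; luminescence rise (ONE-Glo) indicated activation.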
Chain of Aryl hydrocarbon receptor (Homo sapiens) (P35869 whole entry, looked up): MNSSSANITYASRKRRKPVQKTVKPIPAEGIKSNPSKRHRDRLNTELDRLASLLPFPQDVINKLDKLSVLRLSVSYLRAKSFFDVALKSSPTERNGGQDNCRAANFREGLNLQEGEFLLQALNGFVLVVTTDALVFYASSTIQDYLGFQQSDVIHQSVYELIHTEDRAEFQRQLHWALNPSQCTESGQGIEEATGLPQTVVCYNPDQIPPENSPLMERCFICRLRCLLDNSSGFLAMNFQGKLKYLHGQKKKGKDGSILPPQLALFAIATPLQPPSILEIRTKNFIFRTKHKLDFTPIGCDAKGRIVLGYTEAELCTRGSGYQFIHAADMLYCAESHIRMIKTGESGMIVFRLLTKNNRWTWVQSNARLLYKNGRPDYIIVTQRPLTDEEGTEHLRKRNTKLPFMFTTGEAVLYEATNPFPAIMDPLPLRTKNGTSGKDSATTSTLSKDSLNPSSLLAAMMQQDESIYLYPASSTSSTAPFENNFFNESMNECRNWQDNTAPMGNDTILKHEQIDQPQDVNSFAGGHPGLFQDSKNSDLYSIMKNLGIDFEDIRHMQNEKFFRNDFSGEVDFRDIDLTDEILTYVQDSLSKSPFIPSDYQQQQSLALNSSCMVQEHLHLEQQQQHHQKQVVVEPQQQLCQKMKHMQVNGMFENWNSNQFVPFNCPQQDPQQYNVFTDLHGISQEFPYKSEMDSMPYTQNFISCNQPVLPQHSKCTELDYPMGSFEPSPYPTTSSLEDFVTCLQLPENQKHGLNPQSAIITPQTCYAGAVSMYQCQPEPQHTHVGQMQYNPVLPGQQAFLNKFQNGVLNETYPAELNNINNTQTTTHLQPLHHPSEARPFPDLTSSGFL

Experiment [12] is described as follows: qHTS assay to identify small molecule that activate the aryl hydrocarbon receptor (AhR) signaling pathway - cell viability counter screen (AID 743086).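 Also: HepG2 liver cells carrying the AhR DRE luciferase reporter; series mostly up to about 70 µM; nearly all actives have a fitted effect of over 45% in size.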 Summed up:
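HepG2-AhR-luc (HG2L7.5c1) cells, 4000/well, treated 24 h at 37 C with compound; viability measured as CellTiter-Fluor fluorescence after 30 min in the same wells as the luciferase read.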

For experiment [13], the target named is Peroxisome proliferator-activated receptor gamma (Homo sapiens) (UniProt P37231). Kind of experiment: qHTS assay to identify small molecule agonists of the peroxisome proliferator-activated receptor gamma (PPARg) signaling pathway (AID 743094; active = well fitted activation curve with a large enough effect in the signal ratio in the repeat runs, not every such curve was filed as active; the % refers to the signal ratio). Summed up:
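Following 5 h plating at 37C, PPARg-bla HEK293H cells receive compound or DMSO for 17 h; fluorescence intensity is recorded after LiveBLAzer B/G loading for 1 h at room temperature.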

“And” between values parts separate entries of the source, which are not always exact repeats. Equal entries are not always repeated. Results filed as inconclusive are left out. Some compounds were tested as several samples or in several runs, with calls that do not always agree. The source made the active and inactive calls. Unless noted, calls follow the shape of the dose curve; as a rule, active = well fitted curve in the direction sought with a large enough effect in the repeat runs; inconclusive = weak or mixed curves; inactive = no such curve, though single readings can be large; an effect the other way counts as inactive or inconclusive.

Chain of Peroxisome proliferator-activated receptor gamma (Homo sapiens) (P37231 whole entry, looked up): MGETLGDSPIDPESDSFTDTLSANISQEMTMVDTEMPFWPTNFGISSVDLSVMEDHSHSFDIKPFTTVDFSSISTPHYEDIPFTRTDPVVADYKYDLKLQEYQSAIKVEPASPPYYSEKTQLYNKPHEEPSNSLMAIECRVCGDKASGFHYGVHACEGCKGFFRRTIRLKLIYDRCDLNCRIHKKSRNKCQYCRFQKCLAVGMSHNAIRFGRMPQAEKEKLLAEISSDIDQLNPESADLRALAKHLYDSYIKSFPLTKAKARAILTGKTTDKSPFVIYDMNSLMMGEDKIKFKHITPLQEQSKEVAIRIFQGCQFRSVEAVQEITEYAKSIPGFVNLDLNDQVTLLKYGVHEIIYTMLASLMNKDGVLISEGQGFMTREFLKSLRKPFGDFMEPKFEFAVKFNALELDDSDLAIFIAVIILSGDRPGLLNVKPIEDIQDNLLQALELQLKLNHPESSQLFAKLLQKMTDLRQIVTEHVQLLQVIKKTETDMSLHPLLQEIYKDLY

With `COc1ccc(/C=C/C(=O)O)cc1`, the Potency entry in [1], in experiment [2], in [3], in experiment [4], in [5] and in experiment [6] was “inactive” each time. Also, the Potency result (in experiment [7]; in [8]; in experiment [9]; in the experiment with Aromatase (Homo sapiens); in experiment [10]; in experiment [11]) was “inactive” each time. The Potency result in experiment [12] and in experiment [13] was “inactive” each time.

With `CN1C(=O)C[C@@H](C(=O)N[C@@H](Cc2cnc[nH]2)C(=O)N2CCC[C@H]2C(N)=O)NC1=O`, the Potency result in experiment [1], in [2], in experiment [3], in [4], in experiment [5] and in [6] was “inactive” each time. Moreover, the Potency entry (in [7]; in experiment [8]; in experiment [9]; in the experiment with Aromatase (Homo sapiens); in experiment [10]; in experiment [11]) was “inactive” throughout. The Potency entry in [12] and in experiment [13] was “inactive” throughout.

As for `C/C(=C(/CCO)SSCC1CCCO1)N(C=O)Cc1cnc(C)nc1N` (configuration not stated), the Potency entry in [1], in experiment [2], in [3], in experiment [4], in experiment [5] and in experiment [6] was “inactive” in each case. Further, the Potency result in experiment [7], in experiment [8], in experiment [9], in [10], in experiment [11] and in experiment [12] was “inactive” throughout. The Potency result in experiment [13] was “inactive”. The Potency result with Aromatase (Homo sapiens) is “inactive and 29.8 µM (active)”.

`CC(=O)OCC(=O)[C@@]1(O)CC[C@H]2[C@@H]3CCC4=CC(=O)CC[C@]4(C)C3=CC[C@@]21C`: the Potency entry in experiment [1], in experiment [2], in experiment [3], in experiment [4], in [5] and in experiment [6] was “inactive” throughout. The Potency entry (in [8]; in experiment [9]; in the experiment with Aromatase (Homo sapiens); in experiment [10]; in experiment [11]; in [12]) was “inactive” each time. The Potency entry in experiment [13] is “inactive”. For the same molecule, in experiment [7], the Potency was 29.8 µM (active).

Take `CC1(C)CCC(NC(=O)[C@@H](N)CCC(=O)O)CC1`: the Potency entry in experiment [1], in [2], in experiment [3], in experiment [4], in [5] and in [6] was “inactive” throughout. The Potency entry (in experiment [7]; in experiment [8]; in [9]; with Aromatase (Homo sapiens); in experiment [10]; in [11]) was “inactive” each time. Further, the Potency result in experiment [12] and in experiment [13] was “inactive” in each case.

For the molecule `Nc1c(CC(=O)O)cccc1C(=O)c1ccccc1`, the Potency entry in experiment [1], in experiment [2], in [3], in [4], in [5] and in experiment [6] was “inactive” in each case. Also, the Potency result (in experiment [8]; in [9]; in the experiment with Aromatase (Homo sapiens); in experiment [10]; in experiment [11]; in experiment [12]) was “inactive” each time. Further, the Potency result in experiment [7] is “inactive and 10.6 µM (active)”.

Turning to `C[N+](C)(C)CCOP(=O)(O)OP(=O)([O-])OC[C@H]1O[C@@H](n2ccc(N)nc2=O)[C@H](O)[C@@H]1O`, the Potency entry in experiment [1], in [2], in experiment [3], in [4], in experiment [5] and in experiment [6] was “inactive” in each case. In addition, the Potency entry (in experiment [7]; in experiment [8]; in [9]; with Aromatase (Homo sapiens); in [10]; in experiment [11]) was “inactive” in each case. The Potency result in experiment [12] and in experiment [13] was “inactive” each time.

Take `NC(=O)[C@@H]1CCCN1C(=O)[C@H](Cc1cnc[nH]1)NC(=O)[C@@H]1CCC(=O)N1`: the Potency result in [1], in experiment [2], in experiment [3], in experiment [4], in experiment [5] and in experiment [6] was “inactive” in each case. The Potency entry (in experiment [7]; in [8]; in [9]; with Aromatase (Homo sapiens); in experiment [10]; in [11]) was “inactive” throughout. The Potency entry in experiment [12] and in experiment [13] was “inactive” throughout.

Consider `CCc1ncnc2cc(OC)c(OC)cc12`, for which the Potency entry in [1], in [2], in [3], in experiment [4], in experiment [5] and in [6] was “inactive” each time. The Potency result (in [7]; in experiment [8]; in [9]; with Aromatase (Homo sapiens); in [10]; in experiment [11]) was “inactive” throughout. For the same molecule, the Potency entry in experiment [12] is “inactive”.

With `CC(=O)N[C@@H](C=O)[C@H](O)[C@H](O)[C@@H](O)CO`, the Potency entry in [1], in experiment [2], in experiment [3], in experiment [4], in [5] and in experiment [6] was “inactive” in each case. Besides, the Potency result (in experiment [7]; in experiment [8]; in experiment [9]; with Aromatase (Homo sapiens); in experiment [10]; in experiment [11]) was “inactive” each time. Further, the Potency entry in experiment [12] and in [13] was “inactive” throughout.

Regarding `CC[C@H]1OC(=O)C[C@@H](O)[C@H](C)[C@@H](O[C@@H]2O[C@H](C)[C@@H](O[C@H]3C[C@@](C)(O)[C@@H](O)[C@H](C)O3)[C@H](N(C)C)[C@H]2O)[C@@H](CC=O)C[C@@H](C)C(=O)/C=C/C(C)=C/[C@@H]1CO[C@@H]1O[C@H](C)[C@@H](O)[C@@H](OC)[C@H]1OC`, the Potency result in experiment [1], in [2], in [3], in experiment [4], in experiment [5] and in [6] was “inactive” throughout. Further, the Potency entry (in experiment [7]; in experiment [9]; with Aromatase (Homo sapiens); in experiment [10]; in experiment [11]; in experiment [12]) was “inactive” throughout. Besides, in [13], the Potency entry is “inactive”. Also, the Potency in experiment [8] was 16.8 µM (active) and inactive.

As for `Nc1cc(Cl)c(NC2=NCCN2)c(Cl)c1`, the Potency entry in experiment [1], in experiment [2], in experiment [3], in experiment [4], in experiment [5] and in [6] was “inactive” each time. Moreover, the Potency result (in experiment [7]; in [8]; in [9]; in the experiment with Aromatase (Homo sapiens); in experiment [10]; in [11]) was “inactive” throughout. Moreover, the Potency result in experiment [12] and in [13] was “inactive” in each case.

With `C=CC[N+]1([C@H]2C[C@H]3[C@@H]4CC[C@H]5C[C@H](O)[C@@H](N6CCOCC6)C[C@]5(C)[C@H]4CC[C@]3(C)[C@H]2OC(C)=O)CCCC1`, the Potency entry in [1], in experiment [2], in experiment [3], in [4], in [5] and in experiment [6] was “inactive” each time. The Potency entry (in [8]; in [9]; with Aromatase (Homo sapiens); in experiment [10]; in [11]; in experiment [12]) was “inactive” each time. In addition, the Potency result in experiment [13] was “inactive”. Also, in experiment [7], the Potency is 26.6 µM (active).

Turning to `O=C(O)/C=C/C(=O)Nc1ccc(S(=O)(=O)Nc2nccs2)cc1`, the Potency result in experiment [1], in [2], in [3], in experiment [4], in experiment [5] and in experiment [6] was “inactive” in each case. In addition, the Potency result (in experiment [7]; in experiment [8]; in [9]; with Aromatase (Homo sapiens); in experiment [10]; in [11]) was “inactive” in each case. Also, the Potency result in experiment [12] and in [13] was “inactive” throughout.

Regarding `CCCCCCCCCCCCCCCC(=O)OC[C@H](COP(=O)([O-])OCC[N+](C)(C)C)OC(=O)CCCCCCCCCCCCCCC`, the Potency entry in [1], in experiment [2], in experiment [3], in experiment [4], in experiment [5] and in [6] was “inactive” each time. Besides, the Potency entry (in experiment [7]; in experiment [8]; in [9]; in the experiment with Aromatase (Homo sapiens); in experiment [10]; in experiment [11]) was “inactive” each time. Moreover, the Potency entry in experiment [12] and in [13] was “inactive” each time.

`CO/N=C(\C(=O)N[C@@H]1C(=O)N2C(C(=O)O)=C(CSc3nc(C)c(CC(=O)O)s3)CS[C@H]12)c1csc(N)n1`: the Potency entry in experiment [1], in [2], in experiment [3], in [4], in [5] and in experiment [6] was “inactive” throughout. Moreover, the Potency result (in experiment [7]; in experiment [8]; in experiment [9]; with Aromatase (Homo sapiens); in experiment [10]; in experiment [11]) was “inactive” each time. Further, the Potency result in experiment [12] and in [13] was “inactive” throughout.
